Measured values as given in ChEMBL document CHEMBL3988442, “University of Dundee, Small-Polar-MMV Screening Library” (2021).
The whole screen tested about 69,000 compounds, of which about 1,000 (1.4%) showed an effect of 50% or more. Shown is part of a subset that was picked to be rich in strong results.

Test system: Leishmania donovani
Assay: Leishmania intramacrophage assay
Type: functional, organism-based
Set-up: scale not given: in the data most compounds retested in dose-response had high values

## CC1(C)CN(C(CNS(C)(=O)=O)c2ccc(Cl)cc2)CCO1 (stereo unspecified)
30.3 µM, […]
  Percent Effect: 30.45%

## O=C(Cc1ccc(F)cc1)N1CCn2c(Cn3cncn3)cnc2C1
30.3 µM, […]
  Percent Effect: 5.226%

## CCc1nc2n(n1)CC(NCc1nc(-c3ccccn3)no1)CC2 (stereo unspecified)
30 µM
  Percent Effect: -15.89%

## Cc1noc(C)c1CC(=O)N1CCCC(Cn2ccnc2C)C1 (stereo unspecified)
30.3 µM, […]
  Percent Effect: 14.7%

## CC(=O)N1CC(C(=O)N2CCCC(Cn3ccnc3C)C2)C1 (stereo unspecified)
30.3 µM, […]
  Percent Effect: 46.71%

## Cc1nccn1CC1CCCN(C(=O)Cc2ccsc2)C1 (stereo unspecified)
30.3 µM, […]
  Percent Effect: 72.54%

## COc1ccc(CN2CCN(S(=O)(=O)c3cc(C(=O)O)cs3)CC2)cc1
30.3 µM, […]
  Percent Effect: 15%

## Cn1cc(C(=O)N2CC[C@@H]3[C@@H]2CCN3c2ccccn2)cn1
30.3 µM, […]
  Percent Effect: 28.1%

## CC(=O)NCCCOc1c(C)cccc1Cl
30.3 µM, […]
  Percent Effect: 16.58%

## Cc1ccc(C(=O)N2CCC3(CCC(=O)N(CCN(C)C)C3)CC2)nc1
30.3 µM, […]
  Percent Effect: 0.8363%

## CCN1CCCC1Cn1ccc2ccc(C(=O)OC)cc2c1=O (stereo unspecified)
30.3 µM, […]
  Percent Effect: -29.19%

## CCc1ccc2nc(NCC(O)CO)cc(C)c2c1 (stereo unspecified)
30.3 µM, […]
  Percent Effect: 21.82%

## CCc1ccc2nc(NCCCN(CCO)CCO)cc(C)c2c1
30.3 µM, […]
  Percent Effect: 97.87%

## CCc1ccc2nc(NCCOCCO)cc(C)c2c1
30.3 µM, […]
  Percent Effect: 19.28%

## CCc1ccc(CN2Cc3nccn3CC(Cn3cncn3)C2)o1.O=C(O)C(F)(F)F (stereo unspecified)
30.3 µM, […]
  Percent Effect: 27.46%

## COc1cccc(COCC(=O)N2CCC(CC(N)=O)CC2)c1
30 µM, 30.03 µM
  Percent Effect: -26.96%

## Cc1c(C)n(-c2ccccn2)c2nc3c(c(N)c12)CCCC3
30 µM, 30.03 µM
  Percent Effect: 43.5%

## Cc1c(C)n(Cc2ccccn2)c2nc3c(c(N)c12)CCCCCC3
30.3 µM, […]
  Percent Effect: 8.308%

## Cc1c(C)n(-c2ccccn2)c2nc3c(c(N)c12)CCCCC3
30.3 µM, […]
  Percent Effect: 70.72%

## CC1CN(C)c2ccccc2CN1C(=O)c1ccc[nH]1 (stereo unspecified)
30 µM, 30.03 µM
  Percent Effect: 18.04%

## COCCn1cnc2ccc(NC(=O)c3ccc(OC)cc3)cc2c1=O
30.3 µM, […]
  Percent Effect: 23.03%

## Cn1ccnc1COc1ccc(COC(=O)C2CCCO2)cc1 (stereo unspecified)
30.3 µM, […]
  Percent Effect: -0.4672%

## Cc1c(CC(C#N)C(=O)Nc2cccc(O)c2)cnn1C (stereo unspecified)
30.3 µM, […]
  Percent Effect: -22.11%

## COC(=O)Nc1nc2c(s1)CN(C(=O)NCc1cccs1)CC2
30.3 µM, […]
  Percent Effect: -0.9773%

## COc1ccc(Cl)cc1NC(=O)N1CCc2nc(NC(C)=O)sc2C1
30.3 µM, […]
  Percent Effect: 55.24%

## COc1ccc(Cl)cc1NC(=O)CN1CCc2nc(NC(C)=O)sc2C1
30.3 µM, […]
  Percent Effect: -8.893%

## Cn1ccnc1CN1CCCN(C(=O)c2ccc(O)nc2)CC1
30 µM
  Percent Effect: 25.73%

## Cc1nc2sccn2c1CN(CCCN(C)C)Cc1ccco1.O=C(O)CC(O)(CC(=O)O)C(=O)O
30.3 µM, […]
  Percent Effect: 41.01%

## CC[C@@]1(O)CCN(C(=O)CCc2cnn(C)c2)C[C@H]1O
30.3 µM, […]
  Percent Effect: 28.56%

## COc1ccc(C(C)NCc2nnc(C)s2)cc1F (stereo unspecified)
30.3 µM, […]
  Percent Effect: 13.85%

## COc1ccc(C(C)NCCC(N)=O)cc1F (stereo unspecified)
30.3 µM, […]
  Percent Effect: 52.68%

## COc1ccc(C(C)NCCc2ccc(NC(C)=O)cc2)cc1F (stereo unspecified)
30.3 µM, […]
  Percent Effect: 23.19%

## CCSc1cc(C(=O)NCCc2nnc(-c3ccco3)[nH]2)ccn1
30.3 µM, […]
  Percent Effect: -0.0887%

## CN(CCn1nc2ccccn2c1=O)CC(=O)N(C)C1CCCCC1
30.3 µM, […]
  Percent Effect: 4.76%

## Cc1nc(N2CCCC2)ncc1-c1cc(O)nc(N2CCN(C)CC2)n1
30.3 µM, […]
  Percent Effect: 59.07%

## Cc1nc(N2CCCC2)ncc1-c1cc(O)nc(N2CCCC2)n1
30 µM, 30.03 µM
  Percent Effect: 15.83%

## Cc1nc(N2CCCC2)ncc1-c1cc(O)nc(N2CCCCC2)n1
30.3 µM, […]
  Percent Effect: -14.51%

## CCCS(=O)(=O)NC(=O)c1sc(C2CCCC2)nc1C
30.3 µM, […]
  Percent Effect: 11.93%

## COCCNC(=O)C[C@@H]1COC[C@H]2CN(C(=O)c3cnccn3)C[C@@H]12
30 µM, 30.03 µM
  Percent Effect: 9.909%

## COCCNC(=O)C[C@@H]1COC[C@H]2CN(C(=O)COC)C[C@@H]12
30.3 µM, […]
  Percent Effect: 51.2%

## COCCNC(=O)C[C@@H]1COC[C@H]2CN(C(=O)C3CCOCC3)C[C@@H]12
30.3 µM, […]
  Percent Effect: 11.97%

## COC(=O)C(c1ccccc1)N(C)C(=O)c1ccnc(C)n1 (stereo unspecified)
30 µM
  Percent Effect: 22.67%

## Cc1ccccc1-n1ccc2nc(N3CCCC3)ncc2c1=O
30.3 µM, […]
  Percent Effect: 13.99%

## CS(=O)(=O)CC(=O)N(CCN1CCOCC1)Cc1ccco1
30.3 µM, […]
  Percent Effect: -78.1%

## Cc1ccc2c(c1)C(N1CCOCC1)CC21CCNCC1 (stereo unspecified)
30.3 µM, […]
  Percent Effect: 55.92%

## COCCN1CCC2(CC1)CC(NC(=O)COC)c1ccccc1O2.O=C(O)C(F)(F)F (stereo unspecified)
30.3 µM, […]
  Percent Effect: 15.07%

## Cc1ccc2c(c1)C1(CCNCC1)CC2N1CCOCC1 (stereo unspecified)
30.3 µM, […]
  Percent Effect: 11.46%

## COCCN1CCC2(CC1)CC(NC(=O)CN(C)C)c1ccccc1O2.O=C(O)C(F)(F)F.O=C(O)C(F)(F)F (stereo unspecified)
30.3 µM, […]
  Percent Effect: 52.21%

## CCC(=O)N1CCC2(CC1)CC(N1CCOCC1)c1cc(C)ccc12.O=C(O)C(F)(F)F (stereo unspecified)
30.3 µM, […]
  Percent Effect: 12%

## COCCN1CCC2(CC1)CC(NCc1ccc(C)s1)c1ccccc12.O=C(O)C(F)(F)F.O=C(O)C(F)(F)F (stereo unspecified)
30.3 µM, […]
  Percent Effect: 59.95%

## Cn1cncc1CNC1CC2(CCN(CC3CC3)CC2)c2ccccc21.O=C(O)C(F)(F)F.O=C(O)C(F)(F)F (stereo unspecified)
30.3 µM, […]
  Percent Effect: 22.11%

## COCC(=O)NC1CC2(CCN(CCO)CC2)c2ccccc21.O=C(O)C(F)(F)F (stereo unspecified)
30.3 µM, […]
  Percent Effect: 8.463%

## Cc1cccc(CNC2CC3(CCN(CCO)CC3)c3ccccc32)n1.O=C(O)C(F)(F)F.O=C(O)C(F)(F)F (stereo unspecified)
30.3 µM, […]
  Percent Effect: 9.361%

## COCCN1CCC2(CC1)CC(NCc1cncn1C)c1ccccc12.O=C(O)C(F)(F)F.O=C(O)C(F)(F)F (stereo unspecified)
30.3 µM, […]
  Percent Effect: 17.77%

## Cc1ccc(CNC2CC3(CCN(CCO)CC3)c3ccccc32)s1.O=C(O)C(F)(F)F.O=C(O)C(F)(F)F (stereo unspecified)
30.3 µM, […]
  Percent Effect: 81.48%

## COCCN1CCC2(CC1)CC(NC(=O)CC1CC1)c1ccccc1O2.O=C(O)C(F)(F)F (stereo unspecified)
30.3 µM, […]
  Percent Effect: -12.69%
